These results are taken from PubChem BioAssay (NCI).

“And” between values parts separate entries of the source, which are not always exact repeats. Equal entries are not always repeated. This is part of a sample that, as a whole, favours compounds with a hit. Of some 83,000 tested, about 20% had one in any assay.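 Treatment: one concentration, 48 hours, 96-well format. Scoring: percent growth, with anything below 10 considered active.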 The source made the active and inactive calls.

What all share (assay): NCI-60 one-dose screen, 48 h (100 = growth as untreated, 0 = no growth, -100 = all killed)
One assay has as its system SK-MEL-2 melanoma. The following applies: 10 µM.
In another assay the test system is EKVX NSCLC. The following applies: 10 µM.
Another assay relates to SN12C renal. The following applies: 10 µM.
The next assay has as its system UO-31 renal. As to conditions: 10 µM.
The subject of the next assay is TK-10 renal. As to conditions: 10 µM unless noted.
The next assay deals with ACHN renal. As to conditions: 10 µM.
Another assay concerns CAKI-1 renal. The following applies: 10 µM.
The next assay relates to A498 renal. As to conditions: 10 µM.
In a further assay the test system is HL-60(TB) leukemia. As to conditions: 10 µM.
For the next assay, the system named is CCRF-CEM leukemia. As to conditions: 10 µM.

Turning to `O=S(=O)(F)c1ccc(Cl)cc1`, the growth is 124% (inactive) in the assay on SK-MEL-2 melanoma; 110% (inactive) with EKVX NSCLC; 105% (inactive) with SN12C renal; 91.5% (inactive) in the assay with UO-31 renal; 107% (inactive) in the assay with TK-10 renal; 111% (inactive) in the assay on ACHN renal. For the same compound, the growth is 105% (inactive) in the assay with CAKI-1 renal, 122% (inactive) with A498 renal, 123% (inactive) in the assay with HL-60(TB) leukemia and 92.7% (inactive) in the assay on CCRF-CEM leukemia.
Turning to `CC(C)(C)OOC(=O)/C=C\C(=O)OOC(C)(C)C`, the growth in the assay on SK-MEL-2 melanoma was 103% (inactive); in the assay on EKVX NSCLC it was 123% (inactive); with SN12C renal it was 97.3% (inactive); in the assay on UO-31 renal it was 103% (inactive); with TK-10 renal it was 101% (inactive); in the assay with ACHN renal it was 108% (inactive). Also, the growth is 127% (inactive) in the assay with CAKI-1 renal, 109% (inactive) in the assay on A498 renal, 74.6% (inactive) in the assay on HL-60(TB) leukemia and 96.4% (inactive) in the assay on CCRF-CEM leukemia.
Consider `COS(=O)(=O)c1ccccc1`, for which the growth in the assay with SK-MEL-2 melanoma was 101% (inactive); in the assay on EKVX NSCLC, 112% (inactive); with SN12C renal it was 112% (inactive); with UO-31 renal it was 89.5% (inactive); in the assay with TK-10 renal, 104% (inactive); in the assay on ACHN renal, 101% (inactive). Besides, the growth was 104% (inactive) in the assay with CAKI-1 renal, 112% (inactive) in the assay on A498 renal, 106% (inactive) with HL-60(TB) leukemia and 99.7% (inactive) in the assay with CCRF-CEM leukemia.
With `COc1cc(/C=C\[N+](=O)[O-])ccc1O`, the growth was 87.7% (inactive) and 93.5% (inactive) in the assay with SK-MEL-2 melanoma; 108% (inactive) and 91.7% (inactive) in the assay with EKVX NSCLC; 67.3% (inactive) and 94.1% (inactive) with SN12C renal; 44.5% (inactive) and 70.1% (inactive) with UO-31 renal; 23.5% (inactive) and 87.1% (inactive) with TK-10 renal; 13.4% (inactive) and 82.9% (inactive) in the assay with ACHN renal. Moreover, the growth was 74.4% (inactive) in the assay with CAKI-1 renal; 97.6% (inactive) and 102% (inactive) in the assay with A498 renal; 9.29% (active) and 48.1% (inactive) with HL-60(TB) leukemia; 6.86% (active) and 70.4% (inactive) in the assay on CCRF-CEM leukemia.
Consider `O=C1C=Cc2ccccc2C1=O`, for which the growth in the assay with SK-MEL-2 melanoma was 55.3% (inactive); with EKVX NSCLC, 82.6% (inactive); in the assay with SN12C renal it was 92.1% (inactive); in the assay on UO-31 renal, 50.3% (inactive); with TK-10 renal, 87.9% (inactive); with ACHN renal, 46.5% (inactive). In addition, the growth was 86.2% (inactive) in the assay on CAKI-1 renal, 91.3% (inactive) in the assay on A498 renal, 87.3% (inactive) in the assay on HL-60(TB) leukemia and 74.1% (inactive) in the assay with CCRF-CEM leukemia.
On to `O=C(O)c1cc(Cc2ccc(O)c(C(=O)O)c2)ccc1O` (tested in a mixture with another compound), for which the growth with SK-MEL-2 melanoma was -53.3% (active); in the assay with EKVX NSCLC it was 73.8% (inactive); in the assay with SN12C renal, 87.1% (inactive); in the assay on UO-31 renal, 42.6% (inactive); with TK-10 renal, 93% (inactive); in the assay with ACHN renal it was 77% (inactive). For the same compound, the growth in the assay with CAKI-1 renal is 58.4% (inactive); with A498 renal, 84.7% (inactive); in the assay with HL-60(TB) leukemia, 21.3% (inactive); in the assay with CCRF-CEM leukemia, 0.136% (active).
In the case of `C=C1C(=O)O[C@@H]2C[C@@H](C)[C@@H]3C=CC(=O)[C@@]3(C)[C@@H](O)[C@H]12`, the growth in the assay on SK-MEL-2 melanoma was -24.4% (active); with EKVX NSCLC it was -61% (active); with SN12C renal, 9.98% (active); in the assay with UO-31 renal, -94.9% (active); in the assay with TK-10 renal it was -97.9% (active); in the assay on ACHN renal, -93.5% (active). Besides, the growth in the assay on CAKI-1 renal is -91.6% (active); in the assay on A498 renal, -17.1% (active); in the assay with CCRF-CEM leukemia it was -42.4% (active).
`S=C=NCCc1ccccc1`: the growth was 104% (inactive) in the assay with SK-MEL-2 melanoma; 127% (inactive) in the assay with EKVX NSCLC; 68.4% (inactive) in the assay with SN12C renal; 51.3% (inactive) in the assay with UO-31 renal; 78.9% (inactive) in the assay with TK-10 renal; 72% (inactive) in the assay on ACHN renal. In addition, the growth in the assay on CAKI-1 renal was 69.4% (inactive); in the assay on HL-60(TB) leukemia it was 9.55% (active); in the assay on CCRF-CEM leukemia, 16.7% (inactive).
Consider `Cn1c(O)c(N=O)c(=O)n(C)c1=O`, for which the growth in the assay on SK-MEL-2 melanoma is 108% (inactive) and 109% (inactive); in the assay on EKVX NSCLC it was 110% (inactive) and 107% (inactive); with SN12C renal it was 108% (inactive) and 94.7% (inactive); with UO-31 renal, 89.1% (inactive) and 85.7% (inactive); in the assay with TK-10 renal, 102% (inactive) and 105% (inactive); with ACHN renal, 110% (inactive) and 105% (inactive). In addition, the growth in the assay on CAKI-1 renal was 107% (inactive) and 113% (inactive); with A498 renal, 84.5% (inactive) and 97% (inactive); with HL-60(TB) leukemia it was 96.6% (inactive) and 101% (inactive); with CCRF-CEM leukemia it was 111% (inactive) and 113% (inactive).
`CC[C@@]1(O)C[C@H](OC2CC(N(C)C)C(O)C(C)O2)c2c(cc3c(c2O)C(=O)c2c(O)ccc(O)c2C3=O)[C@H]1C(=O)OC` (some centres not stated): the growth with SK-MEL-2 melanoma is -57.1% (active); in the assay on EKVX NSCLC, -47.8% (active); with SN12C renal it was -42.7% (active); with UO-31 renal it was -64.7% (active); in the assay with TK-10 renal, -50.4% (active); with ACHN renal, -88.4% (active). In addition, the growth with CAKI-1 renal was -71.8% (active); in the assay on HL-60(TB) leukemia, -68.9% (active); in the assay with CCRF-CEM leukemia, -30.1% (active).
Turning to `[Cl][Hg][c]1ccc2ccccc2c1`, the growth was -90.7% (active) in the assay on SK-MEL-2 melanoma; -48.6% (active) in the assay with EKVX NSCLC; -67.1% (active) with SN12C renal; -89.3% (active) with UO-31 renal; -95.3% (active) with TK-10 renal; -85.5% (active) with ACHN renal. Further, the growth in the assay with CAKI-1 renal was -94% (active); in the assay on A498 renal, -9.18% (active); with HL-60(TB) leukemia, -20.3% (active); in the assay on CCRF-CEM leukemia it was 0.0061% (active).
`COc1ccc(/C=C\[N+](=O)[O-])cc1OC`: the growth in the assay with SK-MEL-2 melanoma was 92% (inactive) and 92.7% (inactive); in the assay with EKVX NSCLC, 103% (inactive) and 76.3% (inactive); with SN12C renal it was 81.4% (inactive); with UO-31 renal, 33.1% (inactive) and 75.1% (inactive); in the assay on TK-10 renal, 85.9% (inactive) and 76.5% (inactive); in the assay with ACHN renal it was 64.4% (inactive) and 79.1% (inactive). For the same compound, the growth in the assay with CAKI-1 renal was 63.1% (inactive) and 58.6% (inactive); in the assay on A498 renal, 92.9% (inactive) and 77.8% (inactive); in the assay on HL-60(TB) leukemia, 44.3% (inactive) and 2.41% (active); in the assay with CCRF-CEM leukemia it was 70.2% (inactive) and 27.2% (inactive).
